The values that follow come from PubChem BioAssay AID1259421 (Broad Institute, 2018).

“And” between values parts separate entries of the source, which are not always exact repeats. Identical values can stand only once. The campaign covered roughly 6,400 compounds. About 610 (9.5%) were called active. No stated cut-off is given here; in the data, active means activity change below about -70%; inconclusive means no clear call, values can overlap the other calls; inactive means above that. What follows is part of a selection rich in actives, with near analogues and random picks from the rest. More than one record can exist for a structure, and the calls need not agree.

The nature of this experiment: T. gondii ME49Luc in HeLa cells, luciferase assay, 72 h, no IFN-y (AID 1259421). The conditions noted are these: stronger effect = lower value, concentration not given here.
Consider `CC(=O)OCC(=O)[C@@]1(O)CCC2C3CCC4=CC(=O)C=C[C@]4(C)[C@@]3(Cl)[C@@H](Cl)C[C@@]21C` (stereo partly drawn), for which the activity change, negative = inhibition is -0.235% (inactive).

As for `Cc1cc(Oc2ccc3nc(COc4ccc(CC5SC(=O)NC5=O)cc4)n(C)c3c2)cc(C)c1N` (stereo not drawn), the activity change, negative = inhibition is 12.3% (inactive).

Take `COc1cc2nccc(Oc3ccc(NC(=O)Nc4ccc(F)cc4F)c(F)c3)c2cc1OC`: the activity change, negative = inhibition was -38.1% (inactive).

In the case of `CCS(=O)(=O)N(C)[C@H]1c2cc(C#N)ccc2OC(C)(C)[C@@H]1O` (racemic), the activity change, negative = inhibition is 9.6% (inactive).

As for `Cc1cc(O)cc2c1O[C@](C)(CCC[C@H](C)CCC[C@H](C)CCCC(C)C)CC2`, the activity change, negative = inhibition was -4.66% (inactive).

As to `C[C@@H](N)c1ccc(C(=O)Nc2ccnc3[nH]ccc23)cc1`, the activity change, negative = inhibition was -3.01% (inactive).

On to `Fc1ccc(-c2nc3n(c2-c2ccncc2)CCS3)cc1`, for which the activity change, negative = inhibition is -79.8% (active).

With `CN(C)C(=N)N=C(N)N`, the activity change, negative = inhibition was 11% (inactive) and -0.508% (inactive).

For `Nc1cccc2c(=O)[nH][nH]c(=O)c12`, the activity change, negative = inhibition is 7.31% (inactive).

With `Cc1ccc(S(=O)(=O)c2ccc([N+](=O)[O-])o2)cc1`, the activity change, negative = inhibition was 10.8% (inactive).

Turning to `Cc1cccc(C2CN(C)CCc3c2cc(O)c(O)c3Cl)c1` (stereo not drawn), the activity change, negative = inhibition is -3.35% (inactive).

Turning to `CCc1cc(Cl)c(OC)c(C(=O)NCC2CCCN2CC)c1O` (stereo not drawn), the activity change, negative = inhibition is 0.175% (inactive).

For `NC(=S)N/N=C/c1ncccc1N`, the activity change, negative = inhibition was -83.2% (active).

For the compound `O[C@H](CNC[C@@H](O)[C@H]1CCc2cc(F)ccc2O1)[C@@H]1CCc2cc(F)ccc2O1`, the activity change, negative = inhibition was 9.73% (inactive).

Turning to `CCCNC(C)C(=O)Nc1ccccc1C` (stereo not drawn), the activity change, negative = inhibition was 37.2% (inactive) and -79.6% (active).

Turning to `CC(C)[C@H](N)C(=O)OCCOCn1cnc2c(=O)[nH]c(N)nc21`, the activity change, negative = inhibition is 9.53% (inactive) and 3.52% (inactive).

On to `CC(C)=CCC/C(C)=C/C=C/C(C)=C/C=C/C(C)=C/C=C/C=C(C)/C=C/C=C(C)/C=C/C=C(\C)CCC=C(C)C`, for which the activity change, negative = inhibition was -16.2% (inactive).

As to `CC1(C)[C@@H](O)CC[C@]2(C)[C@H]3C(=O)C=C4[C@@H]5C[C@@](C)(C(=O)O)CC[C@]5(C)CC[C@@]4(C)[C@]3(C)CC[C@@H]12`, the activity change, negative = inhibition is 6.44% (inactive).

`CC1=NN(c2ccc(C(=O)O)cc2)C(=O)/C1=C\c1ccc(-c2cc(C)c(C)cc2[N+](=O)[O-])o1`: the activity change, negative = inhibition is 27.1% (inactive).

As to `CN1CC[C@H](c2c(O)cc(O)c3c(=O)cc(-c4ccccc4Cl)oc23)[C@H](O)C1`, the activity change, negative = inhibition is -83.7% (active).

Turning to `CCCCCCCCCCCCCCCC[N+](C)(C)CCN(Cc1ccc(OC)cc1)c1ncccn1`, the activity change, negative = inhibition is -80.9% (active).

`COC(=O)[C@@H]1CC(=O)O[C@H](C)C/C=C/C=C/[C@H](O)[C@H](C)C[C@H](CC=O)[C@H](OC2O[C@H](C)[C@@H](OC3C[C@@](C)(O)[C@@H](OC(=O)CC(C)C)[C@H](C)O3)[C@H](N(C)C)[C@H]2O)[C@H]1OC` (stereo partly drawn): the activity change, negative = inhibition is -63.5% (inactive).

As to `NCCCCNS(=O)(=O)c1ccc2c(Cl)cccc2c1`, the activity change, negative = inhibition is 2.08% (inactive).

In the case of `CCN(CC)CCNC(=O)c1ccc(NC(C)=O)cc1`, the activity change, negative = inhibition is 6.42% (inactive) and 2.78% (inactive).

For the compound `C#CCC(Cc1cnc2nc(N)nc(N)c2n1)c1ccc(C(=O)N[C@@H](CCC(=O)O)C(=O)O)cc1` (stereo partly drawn), the activity change, negative = inhibition was -66.9% (inactive).

In the case of `COc1cc2c(cc1OC)CN(CCc1ccc(NC(=O)c3cc(OC)c(OC)cc3NC(=O)c3cnc4ccccc4c3)cc1)CC2`, the activity change, negative = inhibition is 1.38% (inactive).

`O=C1CSC(=O)N1`: the activity change, negative = inhibition is 20.7% (inactive).

Consider `Cc1nc(NC(=O)N2CCC[C@H]2C(N)=O)sc1-c1csc(C(C)(C)C)n1`, for which the activity change, negative = inhibition was 17.5% (inactive).

Consider `CC1(C)C(=O)N=C2c3ccccc3C(=O)C(=O)C21` (stereo not drawn), for which the activity change, negative = inhibition was -89.1% (active).

As for `CCCCC[C@@H](O)[C@H]1C(=O)O[C@H](C)[C@@H](O)/C=C/C=C/C=C/C=C/C=C(\C)[C@@H](O)C[C@H](O)C[C@H](O)C[C@H](O)C[C@H](O)C[C@H](O)C[C@@H]1O`, the activity change, negative = inhibition was 2.49% (inactive).

With `CC(C)CCNc1ncccc1C(=O)N1CCN(Cc2ccccc2)CC1`, the activity change, negative = inhibition was 7.68% (inactive).

As for `Nc1cc(Nc2ccc(S(N)(=O)=O)cc2)ncn1`, the activity change, negative = inhibition was 14.5% (inactive).

In the case of `CC(C)(C)OC(=O)N[C@H]1CCCCC/C=C\[C@@H]2C[C@@]2(C(=O)NS(=O)(=O)C2CC2)NC(=O)[C@@H]2C[C@@H](OC(=O)N3Cc4cccc(F)c4C3)CN2C1=O`, the activity change, negative = inhibition was 19.7% (inactive).

On to `N#C/C(=C\c1ccc(O)c(O)c1)C(=O)NC1CCC(CC2CCC(NC(=O)/C(C#N)=C/c3ccc(O)c(O)c3)CC2)CC1` (stereo not drawn), for which the activity change, negative = inhibition is -83.2% (active).

For the compound `O=c1[nH]cnc2c1cnn2[C@@H]1O[C@H](CO)[C@H](O)C1O` (stereo partly drawn), the activity change, negative = inhibition is 19.3% (inactive).

`CN(CCc1ccc(Cl)c(Cl)c1)CCN1CCCC1`: the activity change, negative = inhibition is 14.6% (inactive).

On to `C=C1CCC2C(CC2(C)C)C(=O)CCC1O` (stereo not drawn), for which the activity change, negative = inhibition is 4.7% (inactive).

In the case of `O=C(c1ccc2nccnc2c1)N1CCCCC1`, the activity change, negative = inhibition was 3.08% (inactive).

As for `NC(=O)/N=N/C(N)=O`, the activity change, negative = inhibition is 7.42% (inactive).

In the case of `C#Cc1cccc(Nc2ncnc3cc(OC)c(OCCCCCCC(=O)NO)cc23)c1`, the activity change, negative = inhibition is -82.6% (active).

Regarding `CCNC(=O)/C=C/c1cccc(Br)c1`, the activity change, negative = inhibition is 53.2% (inactive).

As for `CCOCc1nc2c(N)nc3ccccc3c2n1CC(C)(C)O`, the activity change, negative = inhibition is 18.1% (inactive).

For `CC1(CN)Cc2ccccc2C1`, the activity change, negative = inhibition was 26% (inactive).

For `O=C(COc1ccc(C(=O)c2ccccc2)cc1)NC1CCN(Cc2ccccc2)CC1`, the activity change, negative = inhibition was -17.8% (inactive).

`O=C(O)c1ccc2c(c1)OCO2`: the activity change, negative = inhibition was 16% (inactive).

With `O=C(Nc1ccc([N+](=O)[O-])cc1O)Nc1ccccc1Br`, the activity change, negative = inhibition is -48.5% (inactive) and -4.88% (inactive).

Regarding `N[C@@H]1CCCCN(c2c(F)cc3c(=O)c(C(=O)O)cn(C4CC4)c3c2Cl)C1`, the activity change, negative = inhibition is 4.72% (inactive).

In the case of `CC(=O)OCC(=O)[C@@]1(O)CCC2C3CCC4=CC(=O)CC[C@]4(C)C3=CC[C@@]21C` (stereo partly drawn), the activity change, negative = inhibition was -0.754% (inactive).

For `CC(CCCCC(=O)Nc1ccc(C(F)(F)F)cc1)NCCc1cnc[nH]1` (stereo not drawn), the activity change, negative = inhibition is -0.447% (inactive) and -3.16% (inactive).

As for `O=C(O)c1cc2occc2[nH]1`, the activity change, negative = inhibition is 12% (inactive).

With `COc1ncc(-c2ccc3nccc(-c4ccnnc4)c3c2)cc1NS(=O)(=O)c1ccc(F)cc1F`, the activity change, negative = inhibition was -79.5% (active).

Take `C[C@H]1[C@H](OC(=O)CCC(=O)O)O[C@@H]2O[C@@]3(C)CC[C@H]4[C@H](C)CC[C@@H]1[C@@]24OO3`: the activity change, negative = inhibition is -80.6% (active).

As for `Ic1cc(-c2ccccc2)ncn1`, the activity change, negative = inhibition is 1.75% (inactive).

With `CCCCN(Cc1ccc(C(=O)NO)cc1)C(=O)Nc1ccccc1`, the activity change, negative = inhibition was -84.4% (active).

Consider `Cc1ccc(/C=C2/CNC/C(=C\c3ccc(C)cc3)C2=O)cc1`, for which the activity change, negative = inhibition was -85.7% (active).

`CC(/C=C/C(=O)NO)=C\[C@@H](C)C(=O)c1ccc(N(C)C)cc1`: the activity change, negative = inhibition was -69.6% (inactive).

As for `Cc1occc(=O)c1CC=O`, the activity change, negative = inhibition is 1.36% (inactive).

Consider `CS(=O)(=O)Nc1c(O)ccc2c1CCCC2C1=NCCN1` (stereo not drawn), for which the activity change, negative = inhibition is 15.3% (inactive) and 0.146% (inactive).

`COc1cc([C@@H]2c3cc4c(cc3C(OC3OC5COC(C)OC5C(O)C3O)C3OCC(=O)[C@@H]32)OCO4)cc(OC)c1O` (stereo partly drawn): the activity change, negative = inhibition was -24.1% (inactive).

In the case of `COc1cc(-c2ccc(=O)[nH]n2)ccc1OC(F)F`, the activity change, negative = inhibition is -98.8% (active) and -89.5% (active).

Consider `COCC1=C(C(=O)OC(C)OC(=O)OC(C)C)N2C(=O)[C@@H](NC(=O)/C(=N/OC)c3csc(N)n3)[C@H]2SC1` (stereo partly drawn), for which the activity change, negative = inhibition is -2.51% (inactive).

`CS(=O)(=O)NC(=O)CCC/C=C\C[C@H]1C(=O)C[C@@H](O)[C@@H]1/C=C/[C@@H](O)COc1ccccc1`: the activity change, negative = inhibition is 0.217% (inactive).

Regarding `CN(C)c1nc(N)c(C(=O)Nc2cccnc2)nc1Cl`, the activity change, negative = inhibition was 157% (inactive) and 219% (inactive).

For `CNCC(=O)O`, the activity change, negative = inhibition was -1.68% (inactive).

For `COc1ccc([C@@H]2Sc3ccccc3NC(=O)[C@@H]2O)cc1`, the activity change, negative = inhibition is 11.7% (inactive).

Consider `CC(=O)N[C@@H](C=O)[C@@H](O)[C@H](O)[C@H](O)CO`, for which the activity change, negative = inhibition was 11.9% (inactive).

On to `CC(=O)c1cc([N+](=O)[O-])c(Sc2cccc(Cl)c2Cl)s1`, for which the activity change, negative = inhibition was 14.1% (inactive).

As for `O=C1c2ccccc2-n2c1nc1ccccc1c2=O`, the activity change, negative = inhibition was -48.4% (inactive).

On to `O=C(O)c1ccc(NC2OC(CO)C(O)C(O)C2O)cc1` (stereo not drawn), for which the activity change, negative = inhibition is 4.39% (inactive).

`CC(C)(C)NC(=O)[C@H]1CCC2C3CCC4NC(=O)C=C[C@]4(C)C3CC[C@@]21C` (stereo partly drawn): the activity change, negative = inhibition was 13.3% (inactive).

Regarding `CC(C)Cc1ccc([C@@H](C)C(=O)NS(C)(=O)=O)cc1`, the activity change, negative = inhibition is 0.904% (inactive).

As to `Cc1cccc(-c2[nH]ncc2-c2ccc3ncccc3n2)n1`, the activity change, negative = inhibition was -16% (inactive).

Consider `Oc1c(I)cc(Cl)c2cccnc12`, for which the activity change, negative = inhibition is 24.2% (inactive).

On to `CN1CCCC1c1cccnc1` (stereo not drawn), for which the activity change, negative = inhibition is 24.1% (inactive).

Regarding `CC(C)CN(C[C@@H](OP(=O)(O)O)[C@H](Cc1ccccc1)NC(=O)O[C@H]1CCOC1)S(=O)(=O)c1ccc(N)cc1`, the activity change, negative = inhibition is -5.19% (inactive).

Regarding `CCC(C)(C)C(=O)OC1CC(C)C=C2C=CC(C)C(CCC3CC(O)CC(=O)O3)C21` (stereo not drawn), the activity change, negative = inhibition was -4.9% (inactive).

As to `COC(=O)C1C(O)CCC2CN3CCc4c([nH]c5ccccc45)C3CC21` (stereo not drawn), the activity change, negative = inhibition was 6.81% (inactive).

On to `NC(=O)c1cnc(N[C@@H]2CCCC[C@@H]2N)nc1Nc1cccc(-n2nccn2)c1`, for which the activity change, negative = inhibition is -82.6% (active) and -7.89% (inactive).
